According to PubChem BioAssay (NCATS):
Values joined by “and” are separate entries in the source; they are usually repeats but may differ in a detail not shown here. Equal entries are not always repeated. Records with an inconclusive call do not appear. Entries that show only a call come without a potency. A number with no mark means an inactive call. Active and inactive are the calls of the source. Calls come from the whole dose curve; as a rule, active = well fitted curve in the direction sought with a large enough effect; inconclusive = small, poorly fitted or top-dose-only effect, or another doubt; inactive = no such curve, though single readings can be large; an effect the other way counts as inactive or inconclusive.

How the values were obtained:
[1] = target: Cytochrome P450 3A7 (Homo sapiens) (UniProt P24462); assay: Cytochrome P450 family 3 subfamily A member 7 (CYP3A7) small molecule antagonists: luciferase biochemical qHTS assay (AID 1963596); note: nearly all actives have a fitted effect of over 40% in size; note: potency is the fitted concentration of half-maximal effect
Cytochrome P450 3A7 (Homo sapiens), sequence (P24462 whole entry, looked up): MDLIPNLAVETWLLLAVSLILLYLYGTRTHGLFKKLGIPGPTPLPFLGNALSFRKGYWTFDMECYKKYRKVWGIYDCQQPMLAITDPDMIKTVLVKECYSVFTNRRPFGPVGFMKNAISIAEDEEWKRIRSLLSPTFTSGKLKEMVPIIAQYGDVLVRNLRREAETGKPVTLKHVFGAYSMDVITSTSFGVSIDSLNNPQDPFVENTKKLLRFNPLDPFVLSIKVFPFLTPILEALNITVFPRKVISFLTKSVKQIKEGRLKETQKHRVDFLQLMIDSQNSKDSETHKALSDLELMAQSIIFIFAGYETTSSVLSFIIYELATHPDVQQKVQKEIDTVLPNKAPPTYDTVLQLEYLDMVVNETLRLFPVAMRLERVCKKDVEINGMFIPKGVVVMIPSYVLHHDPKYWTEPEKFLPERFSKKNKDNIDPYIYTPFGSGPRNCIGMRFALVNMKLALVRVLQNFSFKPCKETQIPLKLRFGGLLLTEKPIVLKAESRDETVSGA
Procedure, shortened: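 Enzyme-substrate mix + cpd (DMSO), 10 min RT; + NADPH regen system, 1 h RT; + luciferin detection reagent, 20 min RT; luminescence read. Proluciferin substrate, P450-Glo format, 1536-well qHTS.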

[2] = Viability qHTS for spleen associated tyrosine kinase inhibitor (SYKi) drug resistant MV4-11 cells (AID 1963824); note: nearly all actives have a fitted effect of over 35% in size; note: potency is the fitted concentration of half-maximal effect
Procedure, shortened: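 CellTiter-Glo luminescence, read 10 min after reagent addition, reports viability after a 72 hr compound exposure. Cells are an MV4-11 line made resistant to SYK inhibition, seeded at 500 per well onto compound-containing plates.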

[3] = Cellular viability qHTS for adrenocortical cancer (ACC) cell line SW-13 (AID 1963989); conditions: SW-13 ACC cells viability, CellTiter-Glo, 48 h; activity (max response): stronger effect = lower value;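 note: cells grown in serum-free medium with ITS supplement; nearly all actives have a fitted effect of over 65% in size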
Procedure, shortened: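 Compound titrations (up to 46 uM final, in DMSO) were applied to SW-13 cells for 48 h at 37C/5% CO2. Reading used CellTiter-Glo after 20 min at room temperature; fitted curves yielded IC50 and efficacy.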

[4] = Cellular viability qHTS for adrenocortical cancer (ACC) cell line NCI-H295R (AID 1963990); note: nearly all actives have a fitted effect of over 60% in size
Procedure, shortened: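 Readout: CellTiter-Glo luminescence, 20 min RT. Exposure: 48 h, 37C/5% CO2. Cells: NCI-H295R, ITS-DMEM serum-free. Range: up to 46 uM. Analysis: 4PL fit, IC50 plus efficacy.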

[5] = Quantitative highthroughput screen to assess conditional lethalithy of NOMO1 cells grown in RPMI1640 with untreated serum (RPMI+s) (AID 1963876); note: nearly all actives have a fitted effect of over 35% in size; note: potency is the fitted concentration of half-maximal effect
Procedure, shortened: (§1)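 Each medium arm—HPLM with 10% dialyzed FBS, or RPMI1640 with 5 mM glucose and 10% untreated or dialyzed FBS—was screened against an 11-point, 3-fold compound titration for 48 h at 37 °C, with CellTiter-Glo luminescence as endpoint.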

[6] = Quantitative highthroughput screen to assess conditional lethalithy of NOMO1 cells grown in Human Plasma-Like Medium with dialyzed fetal bovine serum (HPLM+ds) (AID 1963878); note: nearly all actives have a fitted effect of over 35% in size; note: potency is the fitted concentration of half-maximal effect
Procedure, shortened: as §1

[7] = Quantitative highthroughput screen to assess conditional lethalithy of P12 Ichikawa cells grown in Human Plasma-Like Medium with dialyzed fetal bovine serum (HPLM+ds) (AID 1963879); conditions: Potency: viability; note: nearly all actives have a fitted effect of over 35% in size; note: potency is the fitted concentration of half-maximal effect; for Viability: series mostly up to about 46 µM
Procedure, shortened: as §1

[8] = Quantitative highthroughput screen to assess conditional lethalithy of P12 Ichikawa cells grown in RPMI1640 with dialyzed fetal bovine serum (RPMI+ds) (AID 1963880); conditions: Potency: P12-Ichikawa viability; note: nearly all actives have a fitted effect of over 35% in size; note: potency is the fitted concentration of half-maximal effect
Procedure, shortened: as §1

[9] = Quantitative highthroughput screen to assess conditional lethalithy of P12 Ichikawa cells grown in RPMI1640 with untreated serum (RPMI+s) (AID 1963881); conditions: Potency: viability; note: nearly all actives have a fitted effect of over 35% in size; note: potency is the fitted concentration of half-maximal effect; for Viability: series mostly up to about 46 µM
Procedure, shortened: as §1

[10] = Quantitative highthroughput screen to assess conditional lethalithy of SEM cells grown in Human Plasma-Like Medium with dialyzed fetal bovine serum (HPLM+ds) (AID 1963882); note: nearly all actives have a fitted effect of over 35% in size; note: potency is the fitted concentration of half-maximal effect; for Viability: series mostly up to about 46 µM
Procedure, shortened: as §1

[11] = Quantitative highthroughput screen to assess conditional lethalithy of SEM cells grown in RPMI1640 with unreated serum (RPMI+s) (AID 1963883); note: nearly all actives have a fitted effect of over 35% in size; note: potency is the fitted concentration of half-maximal effect
Procedure, shortened: as §1

[12] = Quantitative highthroughput screen to assess conditional lethalithy of SEM cells grown in RPMI1640 with dialyzed fetal bovine serum (RPMI+ds) (AID 1963884); note: nearly all actives have a fitted effect of over 35% in size; note: potency is the fitted concentration of half-maximal effect; for Viability: series mostly up to about 46 µM
Procedure, shortened: as §1

[13] = Quantitative highthroughput screen to assess conditional lethalithy of NOMO1 cells grown in RPMI1640 with dialyzed fetal bovine serum (RPMI+ds) (AID 1963877); note: series mostly up to about 46 µM; nearly all actives have a fitted effect of over 30% in size
Procedure, shortened: as §1

Cc1cccc(C)c1NC(=O)CN1CCCC1
Potency [1]: inactive
Potency [2]: 5.96 µM (active)
activity (max response) [3]: 3.45%
Potency [4]: inactive

Clc1ccccc1-c1nc(-c2ccncc2)no1
Potency [1]: inactive
Potency [2]: 11.9 µM (active)
activity (max response) [3]: -7.1%
Potency [4]: inactive

Nc1cc(=O)[nH]c(N)n1
Potency [1]: inactive
Potency [2]: inactive
activity (max response) [3]: -6.62%
Potency [4]: inactive

O=C(OOC(=O)c1ccccc1)c1ccccc1
Potency [1]: inactive
Potency [2]: inactive
activity (max response) [3]: 0.27%
Potency [4]: inactive

CCCCCCCCCCCCCCCC(=O)O
Potency [1]: inactive
Potency [2]: inactive
activity (max response) [3]: 8.9%
Potency [4]: inactive

CCN(CC)S(=O)(=O)c1ccc(C(=O)O)cc1
Potency [1]: inactive
Potency [2]: inactive
activity (max response) [3]: -2.24%
Potency [4]: inactive

CC1CCc2cc(F)cc3c(=O)c(C(=O)O)cn1c23 (stereo not drawn)
Potency [1]: inactive
Potency [2]: 6.68 µM (active)
activity (max response) [3]: 5.01%
Potency [4]: inactive

NS(=O)(=O)Cc1noc2ccccc12
Potency [1]: inactive
Potency [2]: inactive
activity (max response) [3]: 1.85%
Potency [4]: inactive

CCN(CC)CCNC(=O)c1ccc(NC(C)=O)cc1
Potency [1]: inactive
Potency [2]: inactive
activity (max response) [3]: -7.72%
Potency [4]: inactive

Nc1ncnc2c1ncn2Cc1c(F)cccc1Cl
Potency [1]: inactive
Potency [2]: inactive
activity (max response) [3]: 6.36%
Potency [4]: inactive

CS(=O)c1ccc(-c2nc(-c3ccc(F)cc3)c(-c3ccncc3)[nH]2)cc1 (stereo not drawn)
Potency [1]: inactive
Potency [5]: 6.79 µM (active)
Potency [6]: 6.05 µM (active)
Potency [7]: 9.59 µM (active)
Potency [8]: 8.55 µM (active)
Potency [9]: 7.62 µM (active)
Potency [10]: 7.62 µM (active)
Potency [11]: 2.41 µM (active)
Potency [12]: 5.4 µM (active)
Potency [4]: inactive

CC(=O)NC[C@H]1CN(c2ccc(N3CCOCC3)c(F)c2)C(=O)O1
Potency [1]: inactive
Potency [13]: inactive
Potency [7]: inactive
Potency [8]: inactive
Potency [9]: inactive
Potency [10]: inactive
Potency [11]: inactive
Potency [12]: inactive
activity (max response) [3]: 5.63%

O=C(NC[C@H](O)CN1CCc2ccccc2C1)c1cc(NC2COC2)ncn1
Potency [1]: inactive
Potency [5]: inactive
Potency [6]: inactive
Potency [7]: inactive
Potency [8]: inactive
Potency [9]: inactive
activity (max response) [3]: -16.9%
Potency [4]: inactive

N[C@H]1CN(c2c(F)cc3c(=O)c(C(=O)O)cn(C4C[C@@H]4F)c3c2Cl)CC12CC2 (stereo partly drawn)
Potency [1]: inactive
Potency [13]: inactive
Potency [7]: inactive
Potency [8]: inactive
Potency [9]: inactive
Potency [11]: inactive
Potency [4]: inactive

N[C@@H](CSCCCO)C(=O)O
Potency [1]: inactive
activity (max response) [3]: 14.2%

O=c1c(O)c(-c2ccc(O)cc2O)oc2cc(O)cc(O)c12
Potency [1]: inactive
Potency [5]: inactive
Potency [13]: inactive
activity (max response) [3]: 14.7%
Potency [4]: inactive

CCc1ccc(C(=O)C(C)CN2CCCCC2)cc1 (stereo not drawn)
Potency [1]: 30.9 µM (active)
activity (max response) [3]: -7.06%

CCOC(=O)N1c2ccc(C(F)(F)F)cc2[C@@H](N(Cc2cc(C(F)(F)F)cc(C(F)(F)F)c2)C(=O)OC)C[C@H]1CC
Potency [1]: inactive
Potency [13]: inactive
Potency [6]: inactive
Potency [7]: inactive
Potency [8]: inactive
Potency [9]: inactive
Potency [10]: inactive
Potency [11]: inactive
Potency [12]: inactive
activity (max response) [3]: 4.35%
Potency [4]: inactive

Nc1ccc(S(=O)(=O)Nc2ncccn2)cc1
Potency [1]: inactive
Potency [5]: inactive
Potency [13]: inactive
Potency [6]: inactive
Potency [7]: inactive
Potency [9]: inactive
Potency [10]: inactive
Potency [11]: inactive
Potency [12]: inactive

CS(=O)(=O)OCCCCOS(C)(=O)=O
Potency [1]: inactive
Potency [11]: 20.9 µM (active)
activity (max response) [3]: 4.16%
Potency [4]: inactive

CCNC(=O)Nc1ccc2ncc(Nc3ccc(C)cc3)nc2n1
Potency [1]: inactive
Potency [8]: inactive

c1ccc2[nH]c(-c3cscn3)nc2c1
Potency [1]: inactive
Potency [5]: inactive
Potency [13]: inactive
Potency [6]: 8.33 µM (active)
activity (max response) [3]: -9.06% and -18.4%
Potency [4]: inactive

O=C(NCCO[N+](=O)[O-])c1cccnc1
Potency [1]: inactive
Potency [5]: inactive
Potency [7]: inactive
Potency [8]: inactive
Potency [9]: inactive
Potency [10]: inactive
Potency [12]: inactive
activity (max response) [3]: 2.63% and 5.13%
Potency [4]: inactive

O=C(Nc1ccc([N+](=O)[O-])cc1)Nc1ccc([N+](=O)[O-])cc1
Potency [1]: inactive
activity (max response) [3]: 3.91%

CC1(C)O[C@@H]2C[C@H]3[C@@H]4C[C@H](F)C5=CC(=O)CC[C@]5(C)[C@H]4[C@@H](O)C[C@]3(C)[C@]2(C(=O)CO)O1
Potency [1]: inactive
activity (max response) [3]: 3.69%

Cc1[nH]c(=O)c(C#N)cc1-c1ccc2nccn2c1
Potency [1]: inactive
Potency [5]: inactive
Potency [6]: inactive
Potency [7]: inactive
Potency [8]: inactive
Potency [9]: inactive
Potency [10]: inactive
Potency [11]: inactive
Potency [12]: inactive
activity (max response) [3]: 11.7%
Potency [4]: inactive

OC[C@]1(O)OC[C@@H](O)[C@H](O)[C@@H]1O
Potency [1]: inactive
activity (max response) [3]: 6.17%

O=C(O)c1[nH]n(-c2ccc(S(=O)(=O)O)cc2)c(=O)c1N=Nc1ccc(S(=O)(=O)O)cc1
Potency [1]: inactive
activity (max response) [3]: 6.82%
